Source: the supplement of paper PMC3484114
± gives the standard deviation.

These compounds were tested on OVCAR-3-derived ovarian cancer stem-like cells (spheroids) (assay: cell growth relative to untreated control; higher = more growth (less inhibition)). Details: 2.29 µM; 96 h.
In short: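 Stem-like cells derived from OVCAR-3 spheroids were dissociated with trypsin and seeded at 50,000 cells/mL in stem cell medium in ultra-low attachment 96-well plates, then preincubated for 24 h. Each compound was added at 2.29 uM to 4 replicate wells and left for 96 h at 37°C, 5% CO2. Viability came from TOX8 resazurin fluorescence (ex 560/em 590 nm) read after 4 h. Percent growth was expressed relative to untreated wells, after blank subtraction and removal of outliers by the Grubbs test.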
COC(=O)Nc1nc2ccc(Br)cc2[nH]1 showed a cell growth of 107 ± 23%. CC(=O)/C(=C\c1cccc([N+](=O)[O-])c1)C(=O)Nc1ccccc1C showed a cell growth of 81.8 ± 22%. N#CC(c1ccccc1)N(CCCCCCN(C(=O)c1ccccc1)C(C#N)c1ccccc1)C(=O)c1ccccc1 (centres undefined) was tested, and the cell growth was 122 ± 23%. Work on Cc1c2cnccc2c(C)c2c1c1ccccc1n2CCOC(=O)c1ccccc1 yielded a cell growth of 127 ± 35%. CC(C)(O)CCC(O)C(C)(O)C1CCC2(O)C3=CC(=O)C4(O)CC(O)C(O)CC4(C)C3CCC12C.CC(C)(O)CCC(O)C(C)(O)C1CCC2(O)C3=CC(=O)C4CC(O)C(O)CC4(C)C3CCC12C (centres undefined) gave a cell growth of 98 ± 21%. With CC(=O)Oc1ccc(C(c2ccc(OC(C)=O)cc2)c2ccccn2)cc1 the cell growth was 20.8 ± 5.2%. Work on CC1=C/C(=N\OCC(=O)O)CC(c2ccc(C(C)C)cc2)C1 (centres undefined) yielded a cell growth of 12.4 ± 5%. For Cc1ccc(Nc2nc(C)c(C(/C=C/c3ccc(/C=C/C(=N\NC(=O)C[n+]4ccccc4)c4sc(Nc5ccc(C)cc5[N+](=O)[O-])nc4C)cc3)=N/NC(=O)C[n+]3ccccc3)s2)c([N+](=O)[O-])c1, the cell growth was 110 ± 11%. O=C(Nc1ccc2c(c1)oc(=O)c1ccccc12)C(Cl)Cl was tested, and the cell growth was 10.2 ± 2.1%. COc1ccc(Cc2nc3ccccc3s2)cc1OC gave a cell growth of 98.9 ± 21%. Compound COc1ccc2nc(C)cc(NCCCCCCCCCNc3cc(C)nc4ccc(OC)cc34)c2c1 has a cell growth of 75.9 ± 37%. In the case of COC(=O)c1ccc(=O)c2nc3/c(=C/O)c(O)cc(=O)c3[nH]c12, the cell growth is reported as 109 ± 44%. O=C(Nc1cccc(C(F)(F)F)c1)C(=O)C(C(=O)c1ccc(Cl)c(Cl)c1)C1OC(=O)c2ccccc21 (centres undefined) showed a cell growth of 102 ± 20%. COc1ccc(N=Cc2ccc(N(CCC#N)S(=O)(=O)c3ccccc3)cc2C)cc1 was tested, and the cell growth was 80.6 ± 28%.
